# High-throughput results deposited in PubChem BioAssay by National Center for Advancing Translational Sciences (NCATS).
# Most compounds without a hit are left out; they make up all but 3.1% or so of the library.
# A549 tox-1: A549 cytotoxicity, counter-screen for Nrf2 inhibitors | A549 ARE-Fluc cells, CellTiter-Fluor viability, 18-24 h | Potency, µM (doses to about 46 µM), for inactives: top-dose activity change, negative = cytotoxicity, usual class: inhibitors | 390,000 tested, 0.16% active | AID 504648; note: % is set by controls: 0 for no effect and ±100 for the full control effect
#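 A549 ARE-Fluc cells in 5% FBS OPTI-MEM, 5000 cells/well, rested 2 h then exposed to compounds in concentration-response for 18-24 h at 37 °C. Viability by CellTiter-Fluor fluorescence (Ex 405/Em 525) after 30 min; luciferase luminescence (BugLite, 15 min, RT) read afterwards.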
# IDH1 R132H inh: inhibitors of human mutant IDH1 R132H; O75874; IDH1-R132H enzyme, NADPH consumption, diaphorase/resazurin fluorescence; Potency, µM (doses to about 76.6 µM), for the others: at the top dose activity change, negative = inhibition, actives largely listed as inhibitors; 390,000 tested, 0.093% active; AID 602179; note: % is set by controls: 0 for no effect and ±100 for the full control effect; nearly all actives have a fitted effect of over 65% in size
#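 IDH1-R132H (0.5 ug/mL) preincubated 30 min with compound, then NADPH (0.016 mM) and alpha-KG (2 mM) added; 80 min at RT, pH 7.5. Remaining NADPH coupled via diaphorase/resazurin to fluorescence (540/590 nm); concentration-response curves normalized to no-enzyme control.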
# TrxR1 inh: blocks rat thioredoxin reductase 1 | recombinant rTrxR1, NADPH fluorescence consumption, selenite substrate | Potency, µM (top dose mostly 114 µM), for the others: top-dose activity change, negative = inhibition, actives largely listed as inhibitors | 390,000 tested, 1% active | AID 588453; note: % is set by controls: 0 for no effect and ±100 for the full control effect; nearly all actives have a fitted effect of over 65% in size
#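 Rat TrxR1 (90 nM in the dispensed reagent) was pre-reduced with 400 uM NADPH for 5 min at room temperature, then incubated with compound for 15 min. After 400 uM selenite was added, NADPH fluorescence (Ex 340/Em 450 nm) was followed for 8 min.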
# TrxR1 substrate: substrates of rat thioredoxin reductase 1 | O89049 | 390,000 tested, 0.01% active | purified TrxR1 substrate turnover, NADPH consumption readout | Potency, µM (doses to about 114 µM), for inactives: top-dose activity change, negative = substrate turnover | AID 588456; note: % is set by controls: 0 for no effect and ±100 for the full control effect; nearly all actives have a fitted effect of over 50% in size
#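 Rat TrxR1, dispensed at 90 nM, was prereduced with 400 uM NADPH (final) for 5 min at ~22 deg C, then incubated with compound 15 min before 400 uM selenite. A first-read NADPH fluorescence drop versus no-compound background flagged substrates.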
# Mito fusion act: inhibitors of mitochondrial division or activators of mitochondrial fusion. Potency, µM (doses to about 46.1 µM), for the others: at the top dose growth rescue (activation), usual class: activators. 320,000 tested, 0.23% active. S. cerevisiae fusion-defective mutant growth rescue, CellTiterGlo 48 h. AID 485298; note: % of control where 0% means no effect; nearly all actives have a fitted effect of over 45% in size
#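 Luminescent cell viability in 1536-well qHTS format served as the measure of rescued growth in ts fusion-mutant S. cerevisiae cultured on non-fermentable YPEG for 48 hours at 37C.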
# Nrf2 inh: blocks Nrf2 signaling; A549 ARE-Fluc reporter, luciferase luminescence, 18-24 h; Potency, µM (series often up to 46 µM), for inactives: at the top dose activity change, negative = inhibition, actives largely listed as inhibitors; 360,000 tested, 2.1% active; AID 504444; note: % is set by controls: 0 for no effect and ±100 for the full control effect; nearly all actives have a fitted effect of over 60% in size
#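 Nrf2 activity is the BugLite luminescence, read 15 min after reagent at room temperature, following CellTiter-Fluor cytotoxicity readout (30 min, 37C). Compound titrations were applied for 18-24 h to 5000 A549 ARE_Fluc cells/well in 5% FBS OPTI-MEM.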
# FLuc counter 3: counter-screen for Nrf2 inhibitors: firefly luciferase enzyme inhibition; 1,400 tested, 4% active; Potency, µM (highest dose often 57.5 µM), for inactives: top-dose activity change, negative = inhibition, actives largely listed as inhibitors; shares compounds with Nrf2 inh; AID 720522; purified firefly luciferase, luminescence inhibition; note: % is set by controls: 0 for no effect and ±100 for the full control effect; nearly all actives have a fitted effect of over 65% in size
# Target sequence (P08659 whole entry, looked up): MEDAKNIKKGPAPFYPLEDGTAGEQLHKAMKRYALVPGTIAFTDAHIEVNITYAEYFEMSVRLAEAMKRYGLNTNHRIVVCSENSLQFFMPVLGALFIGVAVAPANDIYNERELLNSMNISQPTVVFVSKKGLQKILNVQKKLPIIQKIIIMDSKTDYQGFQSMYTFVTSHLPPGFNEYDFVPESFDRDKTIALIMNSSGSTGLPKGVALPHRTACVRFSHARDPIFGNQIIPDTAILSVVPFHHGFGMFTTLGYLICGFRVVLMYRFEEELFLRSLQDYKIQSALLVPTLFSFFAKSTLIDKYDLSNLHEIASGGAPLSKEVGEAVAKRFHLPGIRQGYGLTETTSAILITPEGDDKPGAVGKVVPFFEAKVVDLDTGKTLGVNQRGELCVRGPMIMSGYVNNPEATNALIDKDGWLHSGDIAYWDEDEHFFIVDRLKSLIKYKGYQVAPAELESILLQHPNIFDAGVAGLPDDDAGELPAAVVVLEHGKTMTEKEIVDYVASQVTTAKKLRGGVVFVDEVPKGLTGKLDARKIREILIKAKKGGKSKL
# A549 tox-2: toxic to A549 ARE-Fluc cells in Nrf2 counterscreen; Potency, µM (doses to about 46.1 µM), for inactives: top-dose activity change, negative = cytotoxicity, usual class: inhibitors; A549 ARE-Fluc cells, cytotoxicity counterscreen; 1,400 tested, 2% active; AID 720523; shares compounds with Nrf2 inh;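 note: cells exposed to compounds for 18 to 24 hours; % is set by controls: 0 for no effect and ±100 for the full control effect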
# ARE-Fluc inh: Nrf2 inhibition confirmed, A549 ARE-luciferase. AID 720524. Potency, µM (doses to about 46.1 µM), inactives show at the top dose activity change, negative = inhibition, usual class: inhibitors. 1,400 tested, 74% active. shares compounds with Nrf2 inh. A549 ARE-firefly luciferase reporter, luminescence; note: % is set by controls: 0 for no effect and ±100 for the full control effect; nearly all actives have a fitted effect of over 65% in size
# * = called active by the depositor; ? = inconclusive; / = no result given; [ ] = remark or other dose. Calls come from the whole dose curve; as a rule, active = well fitted curve in the direction sought with a large enough effect; inconclusive = small, poorly fitted or top-dose-only effect, or another doubt; inactive = no such curve, though single readings can be large; an effect the other way counts as inactive or inconclusive. Potency is the fitted concentration of half-maximal effect.
SMILES,A549 tox-1,IDH1 R132H inh,TrxR1 inh,TrxR1 substrate,Mito fusion act,Nrf2 inh,FLuc counter 3,A549 tox-2,ARE-Fluc inh
O=[N+]([O-])c1ccc(C[n+]2cccc3c4ccccc4ccc32)cc1,?,12%,24%,60%,-4%,3.7µM*,2%,-1%,3.7µM*
COc1ccc(-c2ocnc2C(=O)NCc2nn(-c3ccccc3)nc2C)cc1,4%,-11%,21%,20%,5%,2.9µM*,-2%,-6%,5.8µM*
CC(C)CC(CSc1ccc(Br)cc1)N1CCN(CCc2ccccc2)CCC1=O (stereo unspecified),0%,/,-3%,-2%,/,2%,/,/,/
CCOc1ccc2nc(Cl)c(C3CC(c4ccc(C)cc4)=NN3C(=O)CCCC(=O)O)cc2c1 (stereo unspecified),-5%,3%,-28%,-1%,/,3%,/,/,/
CCCCCCCCN1[C@@H](CC(C)=O)c2ccc(/C=C/C(C)=O)cc2S1(=O)=O,/,/,?,0%,/,/,/,/,/
CNc1ccc(C=C2c3ccccc3-c3ccccc32)cc1,/,/,-5%,-5%,/,/,?,-25%,3.7µM*
COc1ccc(CN(Cc2ccccc2)C(=O)c2ccno2)cc1COc1ccc(NC(C)=O)cc1,7%,/,-32%,-9%,/,-2%,/,/,/
CCc1ccc(NCCC(=O)c2ccc(Cl)cc2)cc1,12%,7%,?,13%,-2%,4%,/,/,/
Cc1ccccc1C(=O)Nc1nnc2n1CCS2,5%,21%,16%[57.1 µM],-2%[57.1 µM],/,/,/,/,/
NNc1nc(-c2ccccc2)cc(-c2ccccc2O)n1,12%,0%,3%[2.29 µM],6%[2.29 µM],-1%,?,/,/,/
Cc1ccccc1/C=C/c1cc[n+](C)cc1,-8%,1%,-4%,-7%,-3%,1.3µM*,4%,-13%,23µM*
COc1cc(OC)cc(-c2cc3nc(C)c(CCC(=O)Nc4ccc(F)c(Cl)c4)c(C)n3n2)c1,-1%,4%,44%,51%,/,2.1µM*,?,-5%,5.8µM*
O=C(Nc1c(Cl)cc([N+](=O)[O-])cc1Cl)c1cc(Cl)cc(Cl)c1O,?,/,-16%,-4%,/,?,/,/,/
CCCCc1ccc(NC(=O)c2cc3c(=O)n4ccccc4nc3s2)cc1,-3%,/,34%,23%,/,16%,/,/,/
Cc1cc(C)cc(C(=O)Nc2ccc(-c3cn4cccnc4n3)cc2)c1,0%,-5%,10%,43%,/,9.2µM*,1%,-1%,?
COc1ccc(C2/C=C\CN(C(=O)C3CCCCC3)C(Cc3ccccc3)C(=O)N2Cc2ccc(F)cc2)cc1 (stereo unspecified),0%,/,9%[57.1 µM],1%,/,?,/,/,/
CN(C)S(=O)(=O)N1CCC(Oc2cccc(C(=O)NC3CCCCCC3)c2)CC1,-16%,2%,-3%,-11%,1%,2.6µM*,2%,?,0.073µM*
COC(=O)C12OCC34C(CC5C(C)=C(O)C(=O)CC5(C)C3C(O)C1O)OC(=O)C(OC(=O)C=C(C)C)C24 (stereo unspecified),?,8%,-49%[57.1 µM],-2%[57.1 µM],/,0.016µM*,2%,?,0.012µM*
